# Experimental data taken from publication PMC7862700, “An all-to-all approach to the identification of sequence-specific readers for epigenetic DNA modifications on cytosine”.
# Columns and labels:
# Test in all cases: DAPPL (digital affinity profiling via proximity ligation, sequencing); 10 mM Tris-HCl pH 7.5, 50 mM NaCl, 1 mM DTT, 4% glycerol, room temperature, 30 min; GST-TFs on glutathione beads, 16-mer random dsDNA library, 0.1% formaldehyde crosslink after washing; high values mean tight binding
# FEV = target: T1, FEV (Homo sapiens, UniProt Q99581 1-238); settings: protein: recombinant; tags: N-terminal GST; dsDNA, one strand shown
# T1 sequence: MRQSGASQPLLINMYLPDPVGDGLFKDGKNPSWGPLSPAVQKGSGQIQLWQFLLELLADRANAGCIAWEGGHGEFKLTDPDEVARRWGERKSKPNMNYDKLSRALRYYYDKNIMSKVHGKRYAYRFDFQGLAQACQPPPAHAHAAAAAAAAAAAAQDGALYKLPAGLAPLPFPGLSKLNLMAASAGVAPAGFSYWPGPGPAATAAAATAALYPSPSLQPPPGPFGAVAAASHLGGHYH
# In short: (§1)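 Human transcription factors were made in yeast as GST fusions, captured on glutathione beads and barcoded with DNA. With a tag-only sample included, the pool was incubated with 200 nmole of a random double-stranded 16-mer DNA library in Tris/NaCl/DTT/glycerol buffer at room temperature for 30 min, then crosslinked with 0.1% formaldehyde after washing, ligated by proximity, amplified and sequenced. For binding signal, each hexamer's read frequency for a factor is divided by its frequency for the tag-only sample.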
# ETV5 = ETV5 (Homo sapiens, UniProt P41161 1-510); settings: protein: recombinant; tags: N-terminal GST; dsDNA, one strand shown
# Chain of ETV5 (P41161 whole entry): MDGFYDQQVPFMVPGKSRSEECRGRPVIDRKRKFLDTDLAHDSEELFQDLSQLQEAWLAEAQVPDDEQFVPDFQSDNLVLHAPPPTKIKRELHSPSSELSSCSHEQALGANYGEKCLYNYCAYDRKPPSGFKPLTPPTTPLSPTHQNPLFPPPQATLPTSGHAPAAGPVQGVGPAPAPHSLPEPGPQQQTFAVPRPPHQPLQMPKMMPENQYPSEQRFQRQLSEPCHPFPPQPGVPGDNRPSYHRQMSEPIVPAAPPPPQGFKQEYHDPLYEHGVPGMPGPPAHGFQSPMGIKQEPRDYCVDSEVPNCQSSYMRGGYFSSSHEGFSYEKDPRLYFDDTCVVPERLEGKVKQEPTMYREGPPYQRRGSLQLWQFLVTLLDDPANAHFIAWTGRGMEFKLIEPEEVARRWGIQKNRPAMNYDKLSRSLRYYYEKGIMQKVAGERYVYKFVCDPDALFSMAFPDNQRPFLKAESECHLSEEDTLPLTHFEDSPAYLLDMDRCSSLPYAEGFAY
# In short: as §1
# HSF1 = HSF1 (Homo sapiens, UniProt Q00613 1-529); settings: protein: recombinant; tags: N-terminal GST; chain copies: 3; dsDNA, one strand shown
# Chain of HSF1 (Q00613 whole entry): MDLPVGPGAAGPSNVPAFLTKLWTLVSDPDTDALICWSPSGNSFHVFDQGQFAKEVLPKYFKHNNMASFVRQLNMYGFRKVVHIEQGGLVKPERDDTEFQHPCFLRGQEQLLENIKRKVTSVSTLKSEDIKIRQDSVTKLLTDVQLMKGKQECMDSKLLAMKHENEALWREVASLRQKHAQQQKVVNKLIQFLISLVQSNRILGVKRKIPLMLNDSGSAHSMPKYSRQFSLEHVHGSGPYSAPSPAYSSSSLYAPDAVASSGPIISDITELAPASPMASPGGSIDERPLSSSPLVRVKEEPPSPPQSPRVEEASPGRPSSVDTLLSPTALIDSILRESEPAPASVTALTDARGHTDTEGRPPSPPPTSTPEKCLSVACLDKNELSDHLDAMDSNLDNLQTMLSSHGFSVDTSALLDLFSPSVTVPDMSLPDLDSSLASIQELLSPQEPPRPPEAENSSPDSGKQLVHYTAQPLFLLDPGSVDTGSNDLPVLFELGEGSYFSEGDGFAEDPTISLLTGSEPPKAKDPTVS
# In short: as §1
# SPIC = target: T2, SPIC (Homo sapiens, UniProt Q8N5J4 1-248); settings: protein: recombinant; tags: N-terminal GST; dsDNA, one strand shown
# T2 sequence: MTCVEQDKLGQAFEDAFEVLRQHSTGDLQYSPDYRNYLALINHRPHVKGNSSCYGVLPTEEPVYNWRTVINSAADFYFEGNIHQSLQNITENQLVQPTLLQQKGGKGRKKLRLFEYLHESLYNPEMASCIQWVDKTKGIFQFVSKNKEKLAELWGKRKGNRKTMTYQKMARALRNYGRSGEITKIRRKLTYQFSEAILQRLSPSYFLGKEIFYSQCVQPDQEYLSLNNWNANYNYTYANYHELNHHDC
# In short: as §1
# ELF4 = ELF4 (Homo sapiens, UniProt Q99607 1-663); settings: protein: recombinant; tags: N-terminal GST; dsDNA, one strand shown
# Chain of ELF4 (Q99607 whole entry): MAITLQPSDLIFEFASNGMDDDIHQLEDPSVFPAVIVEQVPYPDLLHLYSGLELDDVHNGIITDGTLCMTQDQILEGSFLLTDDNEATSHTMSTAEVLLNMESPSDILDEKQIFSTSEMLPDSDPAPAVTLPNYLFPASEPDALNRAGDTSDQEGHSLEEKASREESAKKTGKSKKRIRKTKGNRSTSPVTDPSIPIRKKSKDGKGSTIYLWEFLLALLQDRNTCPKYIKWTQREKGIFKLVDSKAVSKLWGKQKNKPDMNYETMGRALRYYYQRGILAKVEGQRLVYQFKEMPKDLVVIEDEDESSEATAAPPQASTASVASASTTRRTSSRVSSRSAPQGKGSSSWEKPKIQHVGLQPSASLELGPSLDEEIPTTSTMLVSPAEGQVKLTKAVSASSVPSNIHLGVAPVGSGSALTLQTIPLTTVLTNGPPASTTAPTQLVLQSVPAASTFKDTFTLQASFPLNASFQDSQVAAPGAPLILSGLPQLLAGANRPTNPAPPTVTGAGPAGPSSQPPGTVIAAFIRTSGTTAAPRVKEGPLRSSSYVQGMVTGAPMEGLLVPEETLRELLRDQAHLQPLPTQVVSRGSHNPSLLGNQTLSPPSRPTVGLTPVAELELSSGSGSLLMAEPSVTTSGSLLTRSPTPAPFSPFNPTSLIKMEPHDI
# In short: as §1
# ELK4 = target: T3, ELK4 (Homo sapiens, UniProt P28324-2 1-405); settings: protein: recombinant; tags: N-terminal GST; dsDNA, one strand shown
# T3 sequence: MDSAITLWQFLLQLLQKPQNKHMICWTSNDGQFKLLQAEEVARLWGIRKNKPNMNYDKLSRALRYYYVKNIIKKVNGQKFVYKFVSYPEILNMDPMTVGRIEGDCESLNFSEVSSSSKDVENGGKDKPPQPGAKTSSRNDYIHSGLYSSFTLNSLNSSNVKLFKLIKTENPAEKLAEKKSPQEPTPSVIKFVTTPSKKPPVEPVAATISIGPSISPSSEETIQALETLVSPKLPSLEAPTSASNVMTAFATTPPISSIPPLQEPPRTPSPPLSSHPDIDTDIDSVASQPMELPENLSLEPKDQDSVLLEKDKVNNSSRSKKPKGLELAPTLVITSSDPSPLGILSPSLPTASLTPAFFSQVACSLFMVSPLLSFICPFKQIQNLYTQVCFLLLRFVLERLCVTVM
# In short: as §1
# ETV2 = target: T4, ETV2 (Homo sapiens, UniProt O00321 1-342); settings: protein: recombinant; tags: N-terminal GST; dsDNA, one strand shown
# T4 sequence: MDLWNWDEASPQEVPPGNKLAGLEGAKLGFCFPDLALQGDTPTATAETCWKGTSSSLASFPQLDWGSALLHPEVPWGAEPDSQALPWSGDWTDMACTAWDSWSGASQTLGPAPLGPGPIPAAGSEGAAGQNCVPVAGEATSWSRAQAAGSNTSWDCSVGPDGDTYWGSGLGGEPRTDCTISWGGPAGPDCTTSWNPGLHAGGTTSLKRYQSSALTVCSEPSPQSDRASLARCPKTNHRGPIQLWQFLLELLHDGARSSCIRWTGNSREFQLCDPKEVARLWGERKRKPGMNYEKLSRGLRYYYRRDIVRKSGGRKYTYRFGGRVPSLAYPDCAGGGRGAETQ
# In short: as §1
# ELF3 = target: T5, ELF3 (Homo sapiens, UniProt P78545 1-371); settings: protein: recombinant; tags: N-terminal GST; dsDNA, one strand shown
# T5 sequence: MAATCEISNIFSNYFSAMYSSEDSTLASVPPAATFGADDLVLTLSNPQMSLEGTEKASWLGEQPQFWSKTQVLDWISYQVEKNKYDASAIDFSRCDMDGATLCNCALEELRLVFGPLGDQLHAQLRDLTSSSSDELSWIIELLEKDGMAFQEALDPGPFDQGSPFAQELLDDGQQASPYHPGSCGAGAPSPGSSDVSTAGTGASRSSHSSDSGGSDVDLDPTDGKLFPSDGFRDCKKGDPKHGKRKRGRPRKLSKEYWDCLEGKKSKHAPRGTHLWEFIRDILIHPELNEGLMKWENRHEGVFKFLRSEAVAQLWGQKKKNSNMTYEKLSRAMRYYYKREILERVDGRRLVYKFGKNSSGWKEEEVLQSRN
# In short: as §1
# CRX = CRX (Homo sapiens, UniProt O43186 1-299); settings: protein: recombinant; tags: N-terminal GST; dsDNA, one strand shown
# Chain of CRX (O43186 whole entry): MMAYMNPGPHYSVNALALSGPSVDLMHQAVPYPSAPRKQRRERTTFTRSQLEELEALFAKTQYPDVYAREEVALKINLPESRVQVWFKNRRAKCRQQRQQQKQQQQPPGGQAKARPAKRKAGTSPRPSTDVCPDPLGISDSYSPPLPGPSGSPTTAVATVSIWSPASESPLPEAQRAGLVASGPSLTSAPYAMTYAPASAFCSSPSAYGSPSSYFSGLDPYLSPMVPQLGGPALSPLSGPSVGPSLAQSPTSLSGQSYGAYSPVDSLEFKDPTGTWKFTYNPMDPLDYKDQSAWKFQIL
# In short: as §1
# ETV1 = ETV1 (Homo sapiens, UniProt P50549 1-477); settings: protein: recombinant; tags: N-terminal GST; dsDNA, one strand shown
# Chain of ETV1 (P50549 whole entry): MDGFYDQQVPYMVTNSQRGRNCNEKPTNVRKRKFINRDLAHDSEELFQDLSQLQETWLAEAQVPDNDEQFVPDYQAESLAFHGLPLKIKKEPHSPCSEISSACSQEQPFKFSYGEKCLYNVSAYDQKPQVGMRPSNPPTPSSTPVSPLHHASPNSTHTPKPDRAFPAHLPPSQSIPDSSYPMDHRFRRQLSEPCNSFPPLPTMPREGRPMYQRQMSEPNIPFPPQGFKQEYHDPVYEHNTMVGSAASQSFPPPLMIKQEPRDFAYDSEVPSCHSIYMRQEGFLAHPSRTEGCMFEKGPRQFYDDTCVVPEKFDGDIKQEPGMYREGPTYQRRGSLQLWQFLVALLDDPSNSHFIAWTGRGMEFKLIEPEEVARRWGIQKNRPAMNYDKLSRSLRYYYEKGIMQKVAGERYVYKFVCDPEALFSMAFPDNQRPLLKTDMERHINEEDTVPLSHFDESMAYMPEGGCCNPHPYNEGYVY
# In short: as §1
# ERF = target: T6, ERF (Homo sapiens, UniProt P50548 1-548); settings: protein: recombinant; tags: N-terminal GST; dsDNA, one strand shown
# T6 sequence: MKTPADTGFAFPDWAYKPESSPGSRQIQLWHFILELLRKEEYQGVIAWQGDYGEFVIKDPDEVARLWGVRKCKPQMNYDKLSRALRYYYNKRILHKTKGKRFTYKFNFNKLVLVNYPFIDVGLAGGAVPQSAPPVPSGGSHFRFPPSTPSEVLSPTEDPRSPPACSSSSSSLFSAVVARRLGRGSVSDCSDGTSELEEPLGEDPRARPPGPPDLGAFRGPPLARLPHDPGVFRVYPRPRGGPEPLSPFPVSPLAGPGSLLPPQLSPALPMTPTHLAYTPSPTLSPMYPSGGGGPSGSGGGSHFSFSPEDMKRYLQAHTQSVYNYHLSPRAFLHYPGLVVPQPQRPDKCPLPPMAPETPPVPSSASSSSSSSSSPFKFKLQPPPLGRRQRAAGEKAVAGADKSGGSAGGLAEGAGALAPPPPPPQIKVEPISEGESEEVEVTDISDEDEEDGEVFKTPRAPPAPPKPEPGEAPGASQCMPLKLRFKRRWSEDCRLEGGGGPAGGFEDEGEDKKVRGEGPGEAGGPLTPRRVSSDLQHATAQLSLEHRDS
# In short: as §1
# ETV3L = target: T7, ETV3L (Homo sapiens, UniProt Q6ZN32 1-361); settings: protein: recombinant; tags: N-terminal GST; dsDNA, one strand shown
# T7 sequence: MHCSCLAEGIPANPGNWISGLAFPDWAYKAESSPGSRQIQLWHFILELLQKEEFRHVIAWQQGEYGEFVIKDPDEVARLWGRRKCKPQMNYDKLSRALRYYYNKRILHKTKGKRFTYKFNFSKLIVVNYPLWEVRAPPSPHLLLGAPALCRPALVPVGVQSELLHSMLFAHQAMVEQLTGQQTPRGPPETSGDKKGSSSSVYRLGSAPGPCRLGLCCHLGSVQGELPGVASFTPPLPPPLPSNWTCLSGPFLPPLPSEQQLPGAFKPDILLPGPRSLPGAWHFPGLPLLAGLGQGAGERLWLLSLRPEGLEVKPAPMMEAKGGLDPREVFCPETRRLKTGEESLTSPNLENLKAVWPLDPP
# In short: as §1
# ETS2 = target: T8, ETS2 (Homo sapiens, UniProt P15036 1-469); settings: protein: recombinant; tags: N-terminal GST; dsDNA, one strand shown
# T8 sequence: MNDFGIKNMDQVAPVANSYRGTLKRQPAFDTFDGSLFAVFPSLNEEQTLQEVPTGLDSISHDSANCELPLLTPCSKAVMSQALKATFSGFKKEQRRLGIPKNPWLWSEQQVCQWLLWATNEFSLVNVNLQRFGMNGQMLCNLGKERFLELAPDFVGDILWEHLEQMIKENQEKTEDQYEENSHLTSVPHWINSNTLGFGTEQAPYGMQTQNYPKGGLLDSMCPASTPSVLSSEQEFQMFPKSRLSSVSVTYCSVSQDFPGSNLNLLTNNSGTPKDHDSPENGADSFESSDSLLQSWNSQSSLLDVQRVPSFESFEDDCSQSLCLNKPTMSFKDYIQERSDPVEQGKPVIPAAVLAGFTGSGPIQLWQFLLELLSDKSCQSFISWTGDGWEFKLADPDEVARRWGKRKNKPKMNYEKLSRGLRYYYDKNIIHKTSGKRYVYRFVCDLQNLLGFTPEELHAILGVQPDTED
# In short: as §1
# SPDEF = target: T9, SPDEF (Homo sapiens, UniProt O95238 1-335); settings: protein: recombinant; tags: N-terminal GST; dsDNA, one strand shown
# T9 sequence: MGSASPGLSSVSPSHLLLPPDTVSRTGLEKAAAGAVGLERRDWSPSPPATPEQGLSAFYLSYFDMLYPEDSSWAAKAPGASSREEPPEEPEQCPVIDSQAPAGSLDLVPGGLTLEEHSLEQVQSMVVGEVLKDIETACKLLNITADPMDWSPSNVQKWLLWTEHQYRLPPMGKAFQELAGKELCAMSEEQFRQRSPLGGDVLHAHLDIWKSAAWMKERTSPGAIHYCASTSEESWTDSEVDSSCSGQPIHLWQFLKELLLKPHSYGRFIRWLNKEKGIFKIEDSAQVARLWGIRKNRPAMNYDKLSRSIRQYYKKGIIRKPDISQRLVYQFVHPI
# In short: as §1
# ETV7 = target: T10, ETV7 (Homo sapiens, UniProt Q9Y603 1-341); settings: protein: recombinant; tags: N-terminal GST; dsDNA, one strand shown
# T10 sequence: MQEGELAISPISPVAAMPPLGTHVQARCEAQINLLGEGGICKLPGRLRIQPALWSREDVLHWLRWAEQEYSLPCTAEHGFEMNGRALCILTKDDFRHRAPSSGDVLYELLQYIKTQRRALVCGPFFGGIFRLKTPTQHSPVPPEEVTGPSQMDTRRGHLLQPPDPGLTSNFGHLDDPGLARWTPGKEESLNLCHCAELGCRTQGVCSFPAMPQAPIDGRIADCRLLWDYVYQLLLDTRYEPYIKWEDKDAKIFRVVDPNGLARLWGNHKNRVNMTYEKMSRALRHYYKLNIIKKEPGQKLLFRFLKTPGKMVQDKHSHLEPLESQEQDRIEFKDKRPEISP
# In short: as §1
# ELF5 = target: T11, ELF5 (Homo sapiens, UniProt Q9UKW6-2 1-255); settings: protein: recombinant; tags: N-terminal GST; dsDNA, one strand shown
# T11 sequence: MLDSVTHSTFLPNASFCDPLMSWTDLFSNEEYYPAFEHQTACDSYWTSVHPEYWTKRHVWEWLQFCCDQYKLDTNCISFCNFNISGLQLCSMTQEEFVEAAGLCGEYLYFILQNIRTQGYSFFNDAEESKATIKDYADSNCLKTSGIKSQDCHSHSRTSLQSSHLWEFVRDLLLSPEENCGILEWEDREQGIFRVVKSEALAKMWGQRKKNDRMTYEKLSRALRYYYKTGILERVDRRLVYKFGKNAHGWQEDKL
# In short: as §1
# ETV3 = target: T12, ETV3 (Homo sapiens, UniProt P41162-2 1-143); settings: protein: recombinant; tags: N-terminal GST; dsDNA, one strand shown
# T12 sequence: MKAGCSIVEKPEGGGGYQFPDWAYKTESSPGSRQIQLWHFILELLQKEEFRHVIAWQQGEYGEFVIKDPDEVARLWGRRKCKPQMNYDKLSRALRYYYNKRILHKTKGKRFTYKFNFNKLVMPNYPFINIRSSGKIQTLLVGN
# In short: as §1
# ETV6 = ETV6 (Homo sapiens, UniProt P41212 1-452); settings: protein: recombinant; tags: N-terminal GST; dsDNA, one strand shown
# Chain of ETV6 (P41212 whole entry): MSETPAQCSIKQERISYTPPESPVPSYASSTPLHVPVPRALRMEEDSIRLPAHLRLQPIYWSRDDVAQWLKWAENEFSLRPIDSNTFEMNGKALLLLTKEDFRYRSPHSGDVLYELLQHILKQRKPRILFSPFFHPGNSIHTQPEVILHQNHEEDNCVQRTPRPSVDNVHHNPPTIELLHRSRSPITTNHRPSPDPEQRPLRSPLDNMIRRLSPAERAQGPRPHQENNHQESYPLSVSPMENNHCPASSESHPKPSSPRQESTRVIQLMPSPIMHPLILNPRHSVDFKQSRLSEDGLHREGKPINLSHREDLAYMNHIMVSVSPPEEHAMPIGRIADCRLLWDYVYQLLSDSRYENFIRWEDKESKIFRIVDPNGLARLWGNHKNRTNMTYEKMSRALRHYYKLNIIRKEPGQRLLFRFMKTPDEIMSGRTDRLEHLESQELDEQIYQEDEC
# In short: as §1
sequence,measurement,setting,value
TCATTC,binding signal,FEV,"1.19 fold enrichment (6-mer frequency, TF over GST control)"
same,binding signal,ETV5,"1.19 fold enrichment (6-mer frequency, TF over GST control)"
same,binding signal,HSF1,"1.5 fold enrichment (6-mer frequency, TF over GST control)"
same,binding signal,SPIC,"1.13 fold enrichment (6-mer frequency, TF over GST control)"
same,binding signal,ELF4,"1.26 fold enrichment (6-mer frequency, TF over GST control)"
same,binding signal,ELK4,"1.34 fold enrichment (6-mer frequency, TF over GST control)"
same,binding signal,ETV2,"1.27 fold enrichment (6-mer frequency, TF over GST control)"
same,binding signal,ELF3,"1.2 fold enrichment (6-mer frequency, TF over GST control)"
same,binding signal,CRX,"1.22 fold enrichment (6-mer frequency, TF over GST control)"
same,binding signal,ETV1,"1.2 fold enrichment (6-mer frequency, TF over GST control)"
same,binding signal,ERF,"1.15 fold enrichment (6-mer frequency, TF over GST control)"
same,binding signal,ETV3L,"1.28 fold enrichment (6-mer frequency, TF over GST control)"
same,binding signal,ETS2,"1.13 fold enrichment (6-mer frequency, TF over GST control)"
same,binding signal,SPDEF,"1.09 fold enrichment (6-mer frequency, TF over GST control)"
same,binding signal,ETV7,"1.15 fold enrichment (6-mer frequency, TF over GST control)"
same,binding signal,ELF5,"1.12 fold enrichment (6-mer frequency, TF over GST control)"
same,binding signal,ETV3,"1.21 fold enrichment (6-mer frequency, TF over GST control)"
same,binding signal,ETV6,"1.24 fold enrichment (6-mer frequency, TF over GST control)"
